# Assay results published in PubChem BioAssay AID778 (Sanford-Burnham Center for Chemical Genomics, 2007).
# The whole screen tested about 96,000 compounds, of which about 20,000 (21%) were called active.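 Rule for the calls: active = CYP2C19 inhibition above a set limit at 5 µM in the primary screen (cut at about 50% in these data); inactive = the rest.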 These entries were drawn from the full list.
# Target: Cytochrome P450 2C19 (Homo sapiens) (UniProt P33261)
# Assay: blockers of cytochrome P450 2C19 activity – biochemical, luminescence, ADME assay, primary screen (AID 778);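 note: plate controls were negative control wells for no effect and 2.5 mM tranylcypromine positive control for full effect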
# Conditions: CYP2C19 Supersomes, luciferin-H EGE luminescence, 30 min; at 5 µM; active compounds read high
# Chain of Cytochrome P450 2C19 (Homo sapiens) (P33261 whole entry, looked up): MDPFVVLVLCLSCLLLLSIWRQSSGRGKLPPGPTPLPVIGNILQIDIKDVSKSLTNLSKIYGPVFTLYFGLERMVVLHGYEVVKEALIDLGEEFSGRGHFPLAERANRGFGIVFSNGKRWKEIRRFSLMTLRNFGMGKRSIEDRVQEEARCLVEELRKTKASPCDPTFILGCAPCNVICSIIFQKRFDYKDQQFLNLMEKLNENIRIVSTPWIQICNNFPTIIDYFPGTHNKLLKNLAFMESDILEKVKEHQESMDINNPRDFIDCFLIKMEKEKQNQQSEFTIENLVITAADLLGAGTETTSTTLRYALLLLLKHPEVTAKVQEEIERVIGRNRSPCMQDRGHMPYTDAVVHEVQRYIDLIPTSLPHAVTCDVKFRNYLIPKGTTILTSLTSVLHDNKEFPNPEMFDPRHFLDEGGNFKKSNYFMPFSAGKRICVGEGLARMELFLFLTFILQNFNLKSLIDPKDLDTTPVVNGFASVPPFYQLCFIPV
row,Structure (SMILES),inhibition
1,CN(C)/C=C1/C(=O)Nc2ccccc21,-9.6% (inactive)
2,Cc1nnc(SCC(=O)N/N=C/c2cn(-c3ccccc3)nc2-c2ccc(F)cc2)n1-c1ccccc1,3.9% (inactive)
3,COc1ccccc1N1CCN(C(=O)c2c(-c3c(Cl)cccc3Cl)noc2C)CC1,78.9% (active)
4,N#CCSc1nc2c(c(=O)n1Cc1ccccc1)C1(CCCC1)Cc1ccccc1-2,-19% (inactive)
5,CCOC(=O)c1cccc(NC(=O)CCn2nnc3ccccc32)c1,23.3% (inactive)
6,COCCn1nnnc1C(c1ccccc1Cl)N1CCN(c2ccccc2OC)CC1 (stereo not given),54% (active)
7,Cc1nc(SCC(=O)N2CC(=O)Nc3ccccc32)c2c(C)c(C)sc2n1,49.9% (inactive)
8,CCOC(=O)N1CCC(NC(=O)c2cnn3ccccc23)CC1,5.9% (inactive)
9,Cc1nonc1NC(=O)c1ccccc1Br,-11.9% (inactive)
10,CCN(CC)CCn1c(=S)[nH]c2ncccc2c1=O,-16.9% (inactive)
11,C=CCC(NCCCO)c1cccc(OC)c1OC (stereo not given),-15.9% (inactive)
12,Cc1nn(C)c(C)c1S(=O)(=O)N1CCc2ccccc21,43.3% (inactive)
13,CC1CN(C(=O)c2ccc3c(c2)OCO3)OC(c2ccccc2)O1 (stereo not given),74.6% (active)
14,O=C(C1CCC1)N1CCc2cc(S(=O)(=O)NCc3cccnc3)ccc21,10% (inactive)
15,O=c1c2ccccc2nnn1CSc1nnnn1-c1ccccc1,74.2% (active)
16,O=C1c2ccccc2C(=O)c2c1cccc2N1CCN(Cc2ccccc2)CC1,13.4% (inactive)
17,CCN(CC)c1ccc(/C=N/Nc2nc(C)cc(=O)[nH]2)cc1,7.4% (inactive)
18,O=C(Nc1ccc(Cl)cc1)OCc1cc(-c2ccccc2)on1,76.4% (active)
19,Cc1cc2cc(CNC(=O)c3cccs3)ccc2[nH]1,86.8% (active)
20,Cn1cnc2c1c(=O)n(Cc1c(Cl)cccc1Cl)c(=O)n2C,49.5% (inactive)
21,Cc1cc(C)c2nc(NC(=O)c3ccc4c(c3)OCO4)sc2c1,-1.4% (inactive)
22,Cn1nnc(NC(=O)CSc2ncn[nH]2)n1,-2% (inactive)
23,CCOC(=O)N1CCC(NC(=O)C(C)n2c3ccccc3c3cnn(C)c(=O)c32)CC1 (stereo not given),5.1% (inactive)
24,COC(=O)C1CCN(CC(N)=O)CC1,-8.8% (inactive)
25,NS(=O)(=O)c1cccnc1Nc1cccc(Cl)c1,40.5% (inactive)

row,Structure (SMILES),inhibition
1,CCN(CC)c1ccc(C(=O)OCC(=O)c2ccco2)cc1,8.1% (inactive)
2,Cc1cc(C(F)(F)F)n2ncc(-c3ccccc3)c2n1,21.2% (inactive)
3,O=C1CSC(=O)N1CCOCCN1C(=O)CSC1=O,15.9% (inactive)
4,O=C(NCc1ccco1)c1sc2cccc(F)c2c1Cl,-8.9% (inactive)
5,COc1cc(/C=C(\C#N)c2nc3c(s2)CC(C)CC3)ccc1O (stereo not given),2.4% (inactive)
6,Cc1ccc(NC(=S)N/N=C2/CCCc3c(C)cc(C)cc32)cc1,-4.5% (inactive)
7,CCC1=C/C(=C\c2ccc3c(c2)OCO3)C(=O)S1,43.8% (inactive)
8,Cn1c(=NC(=O)CSCC(=O)N2CCCCC2)sc2ccccc21,73.6% (active)
9,O=C(CNC(=O)c1ccc(Cl)cc1Cl)NCC(=O)Nc1ccccc1N1CCOCC1,20.6% (inactive)
10,C=CCNc1ncnc2ccc(Br)cc12,20.7% (inactive)
11,O=C(NC(=O)c1ccc(Cl)c(Cl)c1)OC1CCS(=O)(=O)C1 (stereo not given),-14.2% (inactive)
12,COc1ccccc1C1/C(=C(/O)c2ccc(OC(C)C)cc2)C(=O)C(=O)N1c1cc(C)on1 (stereo not given),-7.6% (inactive)
13,CC(=O)Nc1cccc(-c2cnc3ccccc3n2)c1,14.9% (inactive)
14,CCCCNC(=O)c1onc(CSc2cccc(OC)c2)c1C(=O)O,12.9% (inactive)
15,COc1cc2cc(CN(CCN3CCCC3)C(=O)Nc3ccccc3Cl)c(=O)[nH]c2cc1OC,7.9% (inactive)
16,FC(F)(F)COc1nc(N2CCCCC2)nc(N2CCNCC2)n1,-9.3% (inactive)
17,COc1ccc(OC)c(NC(=O)Cn2c(=O)oc3ccccc32)c1,42.2% (inactive)
18,Cc1noc(NS(=O)(=O)c2ccc(NC(=O)C34CCC(CC3)C4)cc2)c1C,-12.3% (inactive)
19,CCS(=O)(=O)c1ccc2c(c1)N(S(=O)(=O)c1ccccc1)CC(C(=O)O)O2 (stereo not given),0.1% (inactive)
20,Cc1ccc(C(=O)Nc2nnc(-c3ccncc3)s2)o1,27% (inactive)
21,Cc1ccc2nc(SC(C)C(=O)NCc3ccco3)[nH]c2c1 (stereo not given),19.9% (inactive)
22,CC(C)(C)C(=O)Nc1ccc(C(=O)N/N=C/c2ccccc2OC(=O)c2ccc(Cl)cc2Cl)cc1,42.1% (inactive)
23,CCOc1ccc(CC(=O)Nc2ccc(S(=O)(=O)Nc3cc(C)on3)cc2)cc1OCC,2% (inactive)
24,O=C(Nc1c(Cl)cccc1Cl)C1CCC1,-0.2% (inactive)
25,COc1cc(NS(=O)(=O)c2ccc(NC(C)=O)cc2)cc(OC)c1,98% (active)

row,Structure (SMILES),inhibition
1,COc1ccc(C(=O)Nc2ccc(F)cc2F)cc1,12.1% (inactive)
2,COc1ccccc1NC(=S)NC(=O)C(C)C,16.5% (inactive)
3,COC(=O)c1sc(NC(=O)c2csc3c2CCCC3)nc1C,-10.6% (inactive)
4,NC(=O)C1CCN(C(=O)c2ccc(-c3ccccc3)cc2)CC1,9.6% (inactive)
5,Cc1cccc(NC(=S)Nc2ccc(Br)cc2)c1,66.8% (active)
6,CCc1ccc(N(CC)c2ncnc3nc[nH]c23)cc1,14.9% (inactive)
7,CCOC(=O)c1ccc(-n2c(C)nc3c(cnn3-c3ccccc3C)c2=O)cc1,-20.1% (inactive)
8,CCC1CCCCN1CCNC(=O)c1[nH]c(C)c(C(C)=O)c1C (stereo not given),2.4% (inactive)
9,CCOC(=O)C(Sc1ncc(C#N)c(N)n1)C(C)C (stereo not given),52.1% (active)
10,CCOC(=O)CSc1nnc(CNC(=O)Cc2ccccc2)n1-c1ccccc1OC,8.2% (inactive)
11,O=C(Nc1ccc2c(c1)nc1n2CCCCC1)c1cc(S(=O)(=O)N2CCOCC2)ccc1Cl,25.7% (inactive)
12,Cc1c(C)c2cc3c4c(oc3c(C)c2oc1=O)CCCC4,-0.1% (inactive)
13,COc1ccc(S(=O)(=O)Nc2ccc(S(=O)(=O)N3CCCCC3)cc2)cc1OC,52.3% (active)
14,O=C(COc1ccc(Cl)cc1)NCCSc1ccccc1,14.6% (inactive)
15,Cc1cccc(C(=O)Nc2ccc(CC(=O)O)cc2)c1,-0.6% (inactive)
16,CC(=O)NC(C)(C)C1CC=C(C)/C(=N\O)C1 (stereo not given),2.5% (inactive)
17,Cn1c(=O)c2c(nc(OCc3cccnc3)n2Cc2ccccc2)n(C)c1=O,16.8% (inactive)
18,CCN(CC)Cc1c(C(=O)OC)nnn1-c1nonc1N,4.8% (inactive)
19,O=C(c1ccc(=O)[nH]c1)N(Cc1ccco1)C1(C(=O)NC2CCCCC2)CCCCC1,-4.2% (inactive)
20,Cc1ccccc1C(=O)N1CCC(C(=O)Nc2ccc(S(=O)(=O)N(C)C(C)C)cc2)CC1,25.1% (inactive)
21,O=[N+]([O-])c1ccccc1/C=N/n1c(COc2ccccc2)n[nH]c1=S,8.1% (inactive)
22,O=C(NC1CCN(Cc2ccccc2)CC1)c1ccccc1F,6.3% (inactive)
23,Cc1cccc(NC(=O)c2ccc(OCC(=O)NCc3ccccc3)cc2)c1C,-8% (inactive)
24,CCSC(C)CC1C/C(=N/O)c2c(C)noc2C1 (stereo not given),40.9% (inactive)
25,Cc1cc(OC(=O)c2c(Cl)cccc2Cl)nc(C)n1,-6.5% (inactive)

row,Structure (SMILES),inhibition
1,CN(C(=O)CSc1nnnn1-c1ccccc1)C1CCCCC1,71.1% (active)
2,COc1cccc(NC(=O)c2ccccc2SC)c1,6.7% (inactive)
3,C=CCn1c(SCC(=O)NCc2ccccc2)nnc1-c1cc(Br)ccc1O,91.6% (active)
4,NC(=O)C1CCN(C2OC(=O)c3ccccc32)CC1 (stereo not given),-2% (inactive)
5,CCNS(=O)(=O)c1ccc(NC(=O)Nc2cccc(C(F)(F)F)c2)cc1,1.1% (inactive)
6,Cc1cccc(NC(=O)Cn2cc(C(=O)c3ccco3)c3ccccc32)c1,-13.3% (inactive)
7,COc1ccc(N2CCN(C(=O)CSc3nc4cc(OC)c(OC)cc4cc3C#N)CC2)cc1,37.5% (inactive)
8,O=C(Cn1nc(Cc2cccnc2)c2ccccc2c1=O)NCC1CCCO1 (stereo not given),16.7% (inactive)
9,Cc1noc(C)c1S(=O)(=O)N1CCCC(C(=O)Nc2nccs2)C1 (stereo not given),78.8% (active)
10,CCOC(=O)c1cnc(-n2nc(C)cc2C)nc1-n1nc(C)cc1C,5.2% (inactive)
11,COC(=O)C1C(=O)c2c([nH]c(C(=O)OCCSC)c2C)CC1C (stereo not given),10.1% (inactive)
12,C=CCn1c(SCc2cc(C(=O)OC)c(C)o2)nnc1-c1ccncc1,92.1% (active)
13,COc1ccc(NC(=O)CN2CCN(S(=O)(=O)c3ccc(F)cc3)CC2)cc1Cl,0.5% (inactive)
14,O=c1[nH]n(-c2cccc(Cl)c2)c2ncccc12,-10.9% (inactive)
15,C=CCn1c(SCC(=O)c2c(N)n(C)c(=O)n(C)c2=O)nc2sc(CC)cc2c1=O,1.3% (inactive)
16,Cc1ccc2c(c1)-c1c(ssc1=S)C(C)(C)N2C(=O)CN1C(=O)c2ccccc2C1=O,25.1% (inactive)
17,COc1nc(Oc2ccc(=O)n(C)n2)nc(N(C)C)n1,-17.1% (inactive)
18,c1ccc2c(C[n+]3csc4ccccc43)cccc2c1,60.7% (active)
19,COC(=O)c1ccc(N(CC(=O)NC2CCCC2)C(=O)CNC(=O)c2ccco2)cc1,-6.6% (inactive)
20,c1cnc(Nc2nc(-c3ccc4ccccc4c3)cs2)nc1,-3.4% (inactive)
21,Cc1ccc(NC(=O)CN(C)S(=O)(=O)c2cnc[nH]2)cc1C,88.7% (active)
22,Cc1ccc(Cn2c(NC(=O)c3ccco3)nc3ccccc32)cc1,-9.7% (inactive)
23,C=CCNC(=O)CSc1nc2sc(C)c(C)c2c(=O)[nH]1,14.3% (inactive)
24,COC(=O)c1c(C)c(C)nc(N)c1C#N,-7.3% (inactive)
25,CCc1ccccc1NC(=O)CSc1nnc([C@@H](NC(=O)OC(C)(C)C)C(C)CC)o1 (stereo not given in full),59.4% (active)
